The record followed here is PubChem BioAssay (NCATS).

A short description of assay [1]: Quantitative High-Throughput drug screen in 47 multiple myeloma cell lines against the NCATS MIPE library collection: PCM6_Riken cell viability assay (AID 1919870). Note: nearly all actives have a fitted effect of over 30% in size. The procedure, abridged: (§1)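 ATP-based CellTiter-Glo luminescence after 48 h drug exposure (37 °C, 5% CO2) of 500 myeloma cells per well. DMSO-only wells set 100% viability, media-only wells 0%; MIPE 4.0 library added by pin tool.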

The nature of assay [2]: Quantitative High-Throughput drug screen in 47 multiple myeloma cell lines against the NCATS MIPE library collection: RPMI8226_ATCC cell viability assay (AID 1919871). Note: nearly all actives have a fitted effect of over 30% in size. The procedure, abridged:
as §1

The nature of assay [3]: Quantitative High-Throughput drug screen in 47 multiple myeloma cell lines against the NCATS MIPE library collection: OPM2_DSMZ cell viability assay (AID 1919872). Note: nearly all actives have a fitted effect of over 30% in size. The procedure, abridged:
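CellTiter-Glo ATP luminescence gave viability after 48 h compound treatment at 37C of 500 multiple myeloma cells per well. Normalisation used DMSO-only wells as 100% and media-only wells as 0% viability; primary qHTS of approved and investigational drugs.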

Assay [4] in a line: Quantitative High-Throughput drug screen in 47 multiple myeloma cell lines against the NCATS MIPE library collection: KMS11_JCRBsus cell viability assay (AID 1919873). Note: nearly all actives have a fitted effect of over 50% in size. The gist of the method:
as §1

Assay [5] in a line: Quantitative High-Throughput drug screen in 47 multiple myeloma cell lines against the NCATS MIPE library collection: KMS28BM_JCRB cell viability assay (AID 1919874). Note: nearly all actives have a fitted effect of over 35% in size. The procedure, abridged: as §1

Results filed as inconclusive are left out. Activity calls are given as the source filed them. Calls come from the whole dose curve; as a rule, active = well fitted cell-killing curve with a large enough effect; inconclusive = small, poorly fitted or top-dose-only effect, or effect the other way; inactive = no such curve, though single readings can be large or run the other way.
Potency is the fitted concentration of half-maximal effect.

`CC(C)(C)c1cc(C(=O)O)c(NC(=O)Nc2ccc3[nH]ncc3c2)s1`: the Potency entry in assay [1], in assay [2], in assay [3] and in assay [4] was “inactive” each time.
`CC(=O)Nc1ccc([C@H](C)C(=O)Nc2ncc(C(C)C)s2)cc1`: the Potency was 1.48 µM (active) in assay [1], 2.64 µM (active) in assay [2], 8.33 µM (active) in assay [3] and 2.35 µM (active) in assay [4].
Turning to `Cn1c(N2CCCCS2(=O)=O)nc(C(=O)NCc2ccc(F)cc2)c(O)c1=O`, the Potency entry in assay [1], in assay [2] and in assay [3] was “inactive” each time.
As to `Cc1[nH]c(C=C2C(=O)Nc3ccc(S(=O)(=O)Cc4c(Cl)cccc4Cl)cc32)c(C)c1C(=O)N1CCC[C@H]1CN1CCCC1`, the Potency was 7.43 µM (active) in assay [1]; 20.9 µM (active) in assay [2]; 26.4 µM (active) in assay [3]; 11.8 µM (active) in assay [4]; 20.9 µM (active) in assay [5].
For the compound `C[N+]1(C)[C@@H]2CC(OC(=O)[C@H](CO)c3ccccc3)C[C@H]1[C@H]1O[C@@H]12` (some centres undefined), the Potency entry in assay [1], in assay [2], in assay [3], in assay [4] and in assay [5] was “inactive” in each case.
As to `O=c1[nH]cnc2c1ncn2[C@H]1CC[C@@H](CO)O1`, the Potency result in assay [1], in assay [2] and in assay [3] was “inactive” throughout.
For `CN1C[C@H]2c3ccccc3Oc3ccc(Cl)cc3[C@@H]2C1`, in assay [1], the Potency is 11.8 µM (active). Besides, the Potency entry in assay [2] and in assay [3] was “inactive” in each case.
With `CC(C)C(C)C=CC(C)C1CCC2C3=CC=C4CC(O)CCC4(C)C3CCC21C` (centres undefined), the Potency result in assay [1], in assay [2], in assay [3] and in assay [4] was “inactive” throughout.
Turning to `O=C(Nc1ccccc1-c1cn2c(CN3CCNCC3)csc2n1)c1cnc2ccccc2n1`, the Potency was 10.5 µM (active) in assay [1], 20.9 µM (active) in assay [2], 23.5 µM (active) in assay [3] and 8.33 µM (active) in assay [4].
On to `CC1(C)CCC(CN2CCN(c3ccc(C(=O)NS(=O)(=O)c4ccc(NCC5CCOCC5)c([N+](=O)[O-])c4)c(Oc4cnc5[nH]ccc5c4)c3)CC2)=C(c2ccc(Cl)cc2)C1`, for which the values for the Potency in assay [1], in assay [2] and in assay [3] were 0.148 µM (active), 14.8 µM (active) and 20.9 µM (active), respectively. Also, the Potency result in assay [4] was “inactive”.
`COc1cc2ncnc(Nc3ccc(F)c(Cl)c3)c2cc1OCCCN1CCOCC1`: the Potency in assay [1] is 6.05 µM (active); in assay [2] it was 42.9 µM (active); in assay [3], 54 µM (active).
Regarding `Cc1ccc(C(C)(O)c2nc3ccccc3s2)c(C)c1` (centres undefined), the Potency result in assay [1], in assay [2] and in assay [3] was “inactive” in each case.
As to `O=C(O)c1ccccc1C(=O)Nc1ccc(-c2ccccc2)cc1`, the Potency result in assay [1], in assay [2], in assay [3], in assay [4] and in assay [5] was “inactive” each time.
Turning to `Cc1ccc(C(=O)Nc2cccc(C(F)(F)F)c2)cc1Nc1nc(-c2cccnc2)nc2c1cnn2C`, the figures for the Potency in assay [1], in assay [2] and in assay [3] were 20.9 µM (active), 18.7 µM (active) and 16.6 µM (active), respectively.
For `CC(C)n1nc(-c2ccc3oc(N)nc3c2)c2c(N)ncnc21`, the Potency in assay [1] was 0.0662 µM (active).
As to `Nc1nc(F)nc2c1ncn2[C@@H]1O[C@H](COP(=O)(O)O)[C@@H](O)[C@H]1O`, the Potency entry in assay [1], in assay [2] and in assay [3] was “inactive” in each case.
As for `CN(C)Cc1cccc(N=C(c2ccccc2)c2c(O)[nH]c3cc(C(=O)N(C)C)ccc23)c1`, the Potency in assay [1] and in assay [2] was 10.5 µM (active) throughout.
Consider `CO[C@H]1C(=O)[C@]2(C)[C@@H](OC)C[C@H]3OC[C@@]3(OC(C)=O)[C@H]2[C@H](OC(=O)c2ccccc2)[C@]2(O)C[C@H](OC(=O)[C@H](O)[C@@H](NC(=O)OC(C)(C)C)c3ccccc3)C(C)=C1C2(C)C`, for which the Potency in assay [1] is 0.0012 µM (active). Besides, the Potency entry in assay [2], in assay [3], in assay [4] and in assay [5] was “inactive” throughout.
For `CC(C)(C)COc1ccc(-n2cc(C(=O)O)cn2)cc1C#N`, the Potency entry in assay [1], in assay [2], in assay [3] and in assay [4] was “inactive” throughout.
Turning to `COc1cc2c(cc1OC)CN(CCc1ccc(NC(=O)c3cc(OC)c(OC)cc3NC(=O)c3cnc4ccccc4c3)cc1)CC2`, the Potency in assay [1] is 18.7 µM (active); in assay [2] it was 0.418 µM (active). The Potency result in assay [3] is “inactive”.
In the case of `CC(C)(C)C(=O)Oc1ccc2c(c1)nc(NC(=O)c1cccc([N+](=O)[O-])c1)n2CCCO`, the Potency entry in assay [1], in assay [3], in assay [4] and in assay [5] was “inactive” throughout. In addition, in assay [2], the Potency is 18.7 µM (active).
`O=C(O)c1cc(O)c2c(c1)C(=O)c1cccc(O)c1C2=O`: the Potency result in assay [1], in assay [3], in assay [4] and in assay [5] was “inactive” in each case. The Potency in assay [2] was 42.9 µM (active).
For the compound `CCn1cc(C(=O)O)c(=O)c2ccc(C)nc21`, the Potency result in assay [1], in assay [2] and in assay [3] was “inactive” in each case.
In the case of `CCOC(=O)O[C@]1(C(=O)OCCl)CC[C@@H]2[C@H]3CCC4=CC(=O)C=C[C@]4(C)[C@@H]3[C@@H](O)C[C@@]21C`, the Potency result in assay [1], in assay [3] and in assay [5] was “inactive” in each case. For the same compound, the Potency in assay [2] was 0.118 µM (active); in assay [4], 0.264 µM (active).
`CCC(CC)[C@H](NC(C)=O)[C@@H]1[C@H](O)[C@@H](C(=O)O)C[C@@H]1N=C(N)N`: the Potency result in assay [1], in assay [2] and in assay [3] was “inactive” in each case.
With `CC(=O)Oc1cc2c(s1)CCN(C(C(=O)C1CC1)c1ccccc1F)C2` (centres undefined), in assay [1], the Potency is 1.48 µM (active).
Take `COc1cc(N2CCC(N3CCN(C)CC3)CC2)ccc1Nc1ncnc(Nc2ccccc2S(=O)(=O)C(C)C)n1`: the Potency in assay [1] is 16.6 µM (active).
On to `CC(C)n1cnc2c(NCCCCCCNC(=O)OC(C)(C)C)nc(NCCO)nc21`, for which the results for the Potency in assay [1] and in assay [2] were 16.6 µM (active) and 14.8 µM (active), respectively.
Consider `O=c1c(-c2ccc(O)cc2)coc2cc(OC3O[C@H](CO)[C@H](O)[C@H](O)[C@H]3O)cc(O)c12` (some centres undefined), for which the figures for the Potency in assay [1] and in assay [2] were 2.64 µM (active) and 16.6 µM (active), respectively. The Potency entry in assay [3] was “inactive”.
